# Source: PubChem BioAssay
# The sample as a whole holds a higher share of hits than the screen did.
# CBX7 AlphaScr: blocks human CBX7 binding to H3K27me3 peptide; O95931; AlphaScreen His6-CBX7 / biotin-H3K27me3 peptide binding; active compounds read low; normalised signal (fraction of DMSO) (test concentration not listed); 1.1% of 66,000 active; AID 1224903; in the data active means normalised signal below about 0.5
# Target sequence (O95931 whole entry, looked up): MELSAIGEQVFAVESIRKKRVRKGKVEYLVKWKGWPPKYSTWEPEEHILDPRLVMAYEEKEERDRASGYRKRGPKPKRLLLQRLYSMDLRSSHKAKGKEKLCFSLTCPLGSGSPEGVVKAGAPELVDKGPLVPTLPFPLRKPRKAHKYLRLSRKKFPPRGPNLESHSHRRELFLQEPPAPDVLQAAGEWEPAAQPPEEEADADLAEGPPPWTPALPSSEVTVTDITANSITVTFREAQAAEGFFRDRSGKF
# Active calls of the source: *.
SMILES,CBX7 AlphaScr
CCOc1ccc(CN2C(=O)c3ccccc3C2C(=O)NCCc2ccccc2)cc1OC (centres undefined),0.99
CC(C)c1ccc2oc(-c3ccc(NC(=O)c4ncn[nH]4)cc3)nc2c1,0.026*
CCCc1cc(C(=O)Nc2ccccc2C(F)(F)F)no1,1.3
CCCNC(=O)Cn1cnc2sc(C(=O)Nc3ccc4c(c3)OCCO4)c(C)c2c1=O,1
Cc1cccnc1NC1c2ccccc2C(=O)N1Cc1ccccc1 (centres undefined),0.92
COc1ccccc1OCc1nc(C#N)c(N2CCN(c3ccccc3)CC2)o1,0.52
COCc1nnc(NC(=O)c2ccc(S(=O)(=O)N3CCCC3)cc2)o1,0.57
Cc1cccc(Cc2cnc(NC(=O)COc3ccccc3C)s2)c1,1
COc1cccc(NC(=O)C(=O)NCCCn2ccnc2)c1,0.87
COc1ccc(NC(=O)[C@H](CCS(C)(=O)=O)N2Cc3ccccc3C2=O)cc1OC,1
CCOc1ccc2c(c1)c(=O)c(S(=O)(=O)c1ccc(C)cc1)cn2Cc1ccc(Cl)cc1,0.99
NC(=O)C1CCN(CC(=O)Nc2c3c(nc4ccccc24)CCC3)CC1,1.3
CCOC(=O)c1cnc2c(C)cc(Cl)cc2c1Nc1ccc(N2CCOCC2)cc1,0.26*
CCCCN1C(=O)C(O)(CC(=O)c2ccccc2)c2cc(Br)ccc21 (centres undefined),0.78
CCOC(=O)Cc1csc(NC(=O)CCCOc2ccc(C)cc2)n1,1.1
COc1cccc(C2CC(c3ccc(C)cc3)Nc3ncnn32)c1 (centres undefined),0.99
CCc1ccc(-c2nc(CN3CCCC(C(=O)NC4CCCC(C)C4C)C3)c(C)o2)cc1 (centres undefined),0.97
CCC(C)NC(=O)C1c2ccccc2C(=O)N1Cc1ccc(OC)cc1 (centres undefined),1.1
CCN(CCCNC(=O)CCCN1C(=O)COc2ccc(C)cc21)c1cccc(C)c1,0.85
CN(C)c1ccc(Nc2nc(-c3ccccc3Cl)nc3ccccc23)cc1,0.3*
NC(=O)C1CCN(C2CC(=O)N(CCC(c3ccccc3)c3ccccc3)C2=O)CC1 (centres undefined),1.2
Cc1cccc(Nc2nc(-c3ccncc3)cs2)c1,0.72
CCc1cc(-c2[nH]ncc2-c2ccc(OC)cc2)c(O)cc1OC,0.89
Cc1cccc(C)c1Nc1c(-c2ccccn2)nc2ccc(Br)cn12,0.44*
COc1ccc2oc(=O)c(-c3nnc(-c4cccc(Br)c4)o3)cc2c1,1.1
SMILES,CBX7 AlphaScr
COc1ccc(Cl)cc1S(=O)(=O)NCCc1c(C)[nH]c2ccc(F)cc12,0.92
CC(=O)N1CCc2cc(Br)cc(S(=O)(=O)NCCCN(C)C)c21,1
COc1ccccc1CNC(=O)c1nn(-c2ccccc2OC)c(=O)c2ccccc12,0.94
CCOC(=O)C1CCN(C(C(=O)NC2CCCCC2)c2ccc(C)cc2)CC1 (centres undefined),1
Cc1ccc(NC(=O)C(=O)NCCCn2ccnc2)cc1Cl,0.91
Cc1ccc(S(=O)(=O)Nc2cccc3cccnc23)cc1,0.085*
CCCN(C(=O)Cn1nc(Cc2ccncc2)c2ccccc2c1=O)c1ccc(F)cc1,0.99
CCOC(=O)c1cccc(NC2c3ccccc3C(=O)N2Cc2ccccc2Cl)c1 (centres undefined),1
Cc1ccc([N+](=O)[O-])cc1-c1[nH]c(-c2ccc(F)cc2)nc1-c1ccccc1,0.48*
CCCN(CCC)S(=O)(=O)c1ccc(C(=O)Nc2nnc(C3CC3)o2)cc1,0.53
CCOC(=O)c1cnc2ccccc2c1Nc1ccc(C)cc1,0.99
COc1ccc(-c2cn(-c3ccc(F)cc3)c(SCC(=O)Nc3cccc(F)c3)n2)cc1OC,0.39*
C=CCc1cc(C)ccc1OCC(O)CN1CCCCC1 (centres undefined),1
Cc1ccn2c(Nc3ccccc3)c(-c3ccccn3)nc2c1,0.06*
O=C(Nc1cccc(Cl)c1)Nc1cc(C(F)(F)F)ccc1N1CCOCC1,1.1
CS(=O)(=O)CC[C@@H](C(=O)Nc1cccc(F)c1)N1Cc2ccccc2C1=O,1.1
Cc1cccc2nc(-c3ccccn3)c(Nc3ccc(C(C)C)cc3)n12,0.11*
Cc1ccc(C)c(CSc2nnc(Cc3cc(=O)[nH]c(=O)[nH]3)n2-c2cc(C)ccc2C)c1,1.2
Cc1cccc(-n2c(Cc3cc(=O)[nH]c(=O)[nH]3)nnc2SCC(=O)Nc2cc(C)ccc2C)c1,1
COc1ccc(-c2noc(N(C)CC(=O)Nc3cc(C)on3)n2)cc1,0*
COc1ccccc1C(=O)Nc1c2c(nc3c1CCC3)CCCC2,0.95
COc1ccc(C(=O)NCCc2nc3ccccc3n2Cc2cc(C)ccc2C)cc1OC,0.99
CCOC(=O)c1cnc2ccc(OCC)cc2c1N1CCN(c2ccccc2OC)CC1,0.46*
O=C(Nc1c(C(=O)Nc2cccc(F)c2)oc2ccccc12)c1ccccc1F,1
O=C(Nc1c(-c2cccs2)nc2ccccn12)C(c1ccccc1)c1ccccc1,0.94
CCN(CC)S(=O)(=O)c1ccc2c(c1)N(CC(=O)Nc1ccccc1Cl)C(=O)CS2,1
COc1ccc(N2CCN(CCCNC(=O)c3ccc4nc(N5CCOCC5)sc4c3)CC2)cc1,1.2
